# Assay results from PubChem BioAssay AID624305 (National Center for Advancing Translational Sciences (NCATS), 2012).
# Inconclusive results are not listed. Calls of active or inactive are those of the source. The call rests on the fitted dose curve; in most records, active means well fitted activation curve with a large enough effect; inconclusive means small, poorly fitted or top-dose-only effect; inactive means no such curve, though single readings can be large or run the other way.
# Experiment: qHTS assay for re-activators of p53 using a Luc reporter: Hit Validation; further: nearly all actives have a fitted effect of over 75% in size; on activation: 0% is about no effect
# Settings: p53-responsive luciferase reporter cells, luminescence, H1299 line expressing heat-sensitive Ala138Val p53; series mostly up to 46.1 µM; activation: at the top concentration
# Method in brief: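 Hit confirmation with a 1:5 dilution series, at 37 deg C for 24 hrs, in H1299 cells co-expressing temperature-sensitive p53-A138V and p53-responsive luciferase. Nocodazole served as control; luminescence read after 10 min with detection reagent.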
# Potency means the concentration at half of the fitted maximal effect.
Compound,activation,Potency
N#CC1=C(N)N2C(=C(C#N)C13CCCCC3)SC1CCCCC12O (configuration not stated),-17.2% (inactive),–
CN1CCN(C2=C(Cl)C(=O)N(Cc3ccccc3)C2=O)CC1,32.3% (inactive),–
COCCSc1nnc(NC(=O)CCS(=O)(=O)c2ccccc2)s1,-38.9% [at 9.22 µM] (inactive),–
COc1ccc(NC(=O)CN(C)CC(=O)Nc2ccccc2SC)cc1,-11.5% (inactive),–
CCOc1ccc(-n2c(SCc3nc(-c4cccs4)no3)nnc2-c2ccncc2)cc1,-12.5% (inactive),–
Cc1cccc(Nc2nc(N3CCOCC3)nc(N3CCOCC3)n2)c1,35.9% (inactive),–
COc1ccc(C2SCCN2C(=S)Nc2ccc(Cl)cc2)cc1 (configuration not stated),24.5% (inactive),–
O=C(COC(=O)CNC(=O)c1ccc([N+](=O)[O-])o1)Nc1ncc(C(F)(F)F)cc1Cl,-84.4% (inactive),–
CN(C)c1ccc(/C=N/N=C/c2ccccc2O)cc1,–,461 nM (active)
O=C(N/N=C/c1cccs1)c1n[nH]c2c1CCC2,–,517 nM (active)
Cc1cc(CC(C)C)n(-c2nc3ccccc3c(=O)n2OCC(N)=O)n1,26% (inactive),–
Cc1ccnc(NC(=O)c2sc3cc(Cl)ccc3c2Cl)c1,–,2910 nM (active)
CCCCC(=O)NC(c1ccc(Cl)cc1Cl)c1ccc2cccnc2c1O (configuration not stated),–,20600 nM (active)
Cc1cc(NC(c2cccnc2)c2ccc3cccnc3c2O)no1 (configuration not stated),128% (inactive),–
Fc1ccccc1OCCSc1nnnn1-c1ccccc1,–,820 nM (active)
Nc1nc(-c2ccc([N+](=O)[O-])cc2)cs1,20.3% (inactive),–
Cc1cc(N2CCCCC2)n2ncc(-c3ccc(Cl)cc3)c2n1,–,820 nM (active)
